Assay outcomes deposited in PubChem by National Center for Advancing Translational Sciences (NCATS).
Only some compounds are listed: those with a hit (about 3.1% of all), similar ones and a draw of the others.
uPA surface inh: blocks generation of uPA at the cell surface; cell surface uPA generation assay, qHTS; Potency, µM (top dose mostly 38.3 µM), without a hit: top-dose activity change, negative = inhibition, hits mostly inhibitors; actives 0.31% (n = 330,000); active = well fitted inhibition curve with a large enough effect; inconclusive = small, poorly fitted or top-dose-only effect; inactive = no such curve, though single readings can be large or run the other way; tested in mouse RAW 264.7 cells; also: potency is read from the fitted curve at half-maximal effect; % is scaled to controls: 0 for no effect and ±100 for the full control effect; nearly all actives have a fitted effect of over 55% in size
DRD3 antagonist: D3 dopamine receptor (human) antagonism | P35462 | D3R cells, DiscoveRx beta-arrestin luminescence, antagonist mode; active compounds read low | max response, negative = inhibition, % | actives 2.5% (n = 360,000) | AID 652054; in the data active = max response below about -50%; inconclusive = no clear call, values can overlap the other calls; also: % is scaled to controls: 0 for no effect and ±100 for the full control effect
Target sequence (P35462 whole entry, looked up): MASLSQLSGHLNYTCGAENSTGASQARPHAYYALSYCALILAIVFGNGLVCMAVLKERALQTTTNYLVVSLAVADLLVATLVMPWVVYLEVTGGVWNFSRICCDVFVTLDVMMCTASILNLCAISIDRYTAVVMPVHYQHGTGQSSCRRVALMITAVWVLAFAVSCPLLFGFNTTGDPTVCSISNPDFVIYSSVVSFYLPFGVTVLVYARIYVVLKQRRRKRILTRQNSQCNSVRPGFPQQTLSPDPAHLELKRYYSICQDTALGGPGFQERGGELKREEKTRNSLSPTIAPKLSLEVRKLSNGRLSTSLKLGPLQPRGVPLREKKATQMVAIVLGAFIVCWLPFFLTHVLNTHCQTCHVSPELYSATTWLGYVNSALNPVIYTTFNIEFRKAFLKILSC
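Cells expressing the human receptor were seeded at 1500 cells/well, incubated overnight at 37 degrees C in 5% CO2, then exposed to library compounds with dopamine controls for 90 minutes at 37 degrees C before luminescent detection.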
RGS4 inh: human RGS4 inhibition. Transcreener GDP fluorescence polarization, RGS4-accelerated GTP hydrolysis. Potency, µM (series often up to 114 µM), inactives show at the top dose activity change, negative = inhibition, actives largely listed as inhibitors. P49798. actives 0.039% (n = 390,000); active = well fitted inhibition curve with a large enough effect; inconclusive = small, poorly fitted or top-dose-only effect; inactive = no such curve, though single readings can be large or run the other way; also: potency is read from the fitted curve at half-maximal effect; % is scaled to controls: 0 for no effect and ±100 for the full control effect; nearly all actives have a fitted effect of over 75% in size
Target sequence (P49798 whole entry, looked up): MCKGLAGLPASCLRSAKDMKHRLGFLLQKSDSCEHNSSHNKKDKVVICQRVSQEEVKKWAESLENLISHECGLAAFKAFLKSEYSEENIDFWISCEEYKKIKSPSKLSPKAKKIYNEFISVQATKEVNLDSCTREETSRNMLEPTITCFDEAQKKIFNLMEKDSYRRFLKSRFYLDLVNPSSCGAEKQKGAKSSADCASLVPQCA
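MLSMR compounds (23 nl, pin-transferred) preincubated 10 min at room temperature with a 500nM (2x) first reagent, then RGS4 at 900nM (2x) plus Transcreener GDP mix added; fluorescence polarization (620/688 nm) read before and after 90 min at 30 °C.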
D3 ag: D3 dopamine receptor (human) agonism; D3R DiscoveRx beta-arrestin cells, luminescence, 90 min; max activation, %; actives 0.58% (n = 410,000); AID 652048; in the data active = max activation above about 30%; also: 0% is about no effect
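Cells at 1500/well, incubated overnight, then treated with pinned compounds (dopamine as control) for 90 min at 37 degrees C. DiscoveRx reagent added for 30 - 60 minutes at room temperature; luminescence read.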
An asterisk follows results filed as active; u = inconclusive; x = no result shown; ! = a repeat was not active; [ ] = another dose, or the depositor's remark.

SMILES	uPA surface inh	DRD3 antagonist	RGS4 inh	D3 ag
CCOC(=O)C(C)Oc1cccc2c(=O)n(CC(=O)NCc3ccccc3)ccc12 (configuration not stated)	-4%	-10	0%	-5
CC1CCCN(CCCNC(=O)c2ccc3c(c2)N(Cc2ccc(F)cc2)C(=O)c2ccccc2S3=O)C1 (configuration not stated)	-8%	-82*	20%	-20
O=C(Nc1ccccc1C(=O)O)c1ccc(Br)c(S(=O)(=O)NCc2ccccc2)c1	-1%	79	4%	39*
COc1cc(F)ccc1-c1cc(C(=O)NCc2cccc(Cl)c2)[nH]n1	x	u	x	-10
COCCN(C(=O)CSc1nc(-c2ccccc2)cn1N)c1c(N)n(Cc2ccccc2)c(=O)[nH]c1=O	10%	4	-9%	8
COc1cc(C[C@@H]2NCCc3cc(O)c(O)cc32)cc(OC)c1OC	x	x	x	-21
O=S(=O)(C/C(=C/CO)S(=O)(=O)c1ccccc1)c1ccccc1	x	-59*	-36%	-34
Cc1cc(OCCOCC[N+](C)(C)Cc2ccccc2)ccc1C(C)(C)CC(C)(C)C	x	x	x	-21
OC(CSc1ccccc1)CN1CCN(c2ccccc2)CC1 (configuration not stated)	-1%	u	-17%	-2
COc1ccc(-n2ncc3c(NCCC4=CCCCC4)ncnc32)cc1	x	x	2%	-7
C=C1[C@@H]2CC[C@@H](C2)C1(C)C	x	x	x	1
CCN(CC)CCN(C)Cc1ccc(Br)cc1	1%	-55*	-14%	-25
CCCNC(=O)C1(C)CCN(CCOc2ccc(Cl)cc2)C1 (configuration not stated)	x	-72*	x	-1
N[C@@H](Cc1ccc(O)cc1)c1nnc([C@H](CO)NC(=O)C2CCNCC2)o1	-2%	5	3%	33*
Cc1[nH]c2ccccc2c1CN1CCN(c2ccccn2)CC1	-9%	-67*	-11%	-27
COCCOCC(O)CN1CCN(c2ccc(C)cc2)CC1 (configuration not stated)	3%	-62*	-6%[11.4 µM]	-14
CCn1c(CN2CCC(C)CC2)nc2cc(NC(=O)c3ccc([N+](=O)[O-])cc3)ccc21	x	x	3%	60*
CCc1ccccc1NS(=O)(=O)c1ccc(OC)c2ncccc12	11%	80	-5%	31*!
CC(C)[C@H](NC(=O)N1CC(=O)Nc2ccccc21)C(=O)N1CCC[C@H]1C(=O)O	-9%	0	14%	-31
Cc1ccc2oc3c(c(=O)c2c1)C(c1cccc(Br)c1)N(Cc1ccco1)C3=O (configuration not stated)	12%	-56*	14%	4
CN(C)C(CNC(=O)c1ccc(Br)cc1)c1ccco1 (configuration not stated)	3%	-63*	3%	-25
OCC1(CCc2ccccc2)CCN(C/C=C/c2ccccc2)CC1	-14%	-54*	10%	-23
O=C(NCCC1=CCCCC1)c1ccc2c(c1)ncn2-c1cccc(Cl)c1	x	x	15%	0
Cc1sc2c(c1C)c(=O)n(-c1ccc(Cl)cc1)c(=O)n2Cc1cc(=O)n2ccccc2n1	-10%	-55*	-8%	3
Cc1ccc(Cl)c(OCCCN(C)Cc2ccccc2)c1	2%	u	11%	-22
SMILES	uPA surface inh	DRD3 antagonist	RGS4 inh	D3 ag
O=C(CS(=O)c1ccc(C(F)(F)F)cc1[N+](=O)[O-])Oc1ccc(Cl)cc1 (configuration not stated)	-12%	-97*	-37%	-4
Cc1ccc(CCC2C3=C(CCCC3=O)OC3=C2C(=O)CCC3)cc1	-9%	u	-20%	30*
COCCNC(=O)CSc1nc(-c2ccccc2)[nH]c1-c1ccc(OC)cc1	x	x	15%	-14
CCN(CC)S(=O)(=O)c1cccc(-c2n[nH]c(=S)n2/N=C/c2ccc(Br)cc2)c1	-2%	-54*	-52%	-5
CCOc1ccc(CCNC(=O)c2cc(Nc3ccc(C)cc3C)nc3ccccc23)cc1OCC	x	x	-13%	-16
CN(C)c1ccc(/C=C(\C#N)c2ccccc2)cc1	0.89µM*	7	-7%	0
O=C1C(Cc2ccccc2)Nc2ncnc(N3CCN(c4ccccc4)CC3)c2N1Cc1ccc(Cl)cc1 (configuration not stated)	-22%	-128*	6%	-45
CCOC(=O)C1Nc2ccc(C(F)(F)F)cc2C2c3ccccc3CC12 (configuration not stated)	u	-24	-18%	0
O=C(c1cc2ccccc2o1)N1CCOCC1	-4%	2	8%	3
CCOC(=O)CCC(NC(=O)CCCCC(=O)NC(CCC(=O)OCC)C(=O)OCC)C(=O)OCC (configuration not stated)	1%	1	-8%	1
Cc1ccc(Cl)cc1NC(=S)N/N=C/c1cccc2ccccc12	-4%	-53*	1%	-20
O=c1c2c3c(sc2n(Cc2cc(=O)n4ccccc4n2)c(=O)n1-c1ccc(Cl)cc1)CCC3	x	x	11%	0
CCC(C)c1ccccc1OCCCCN1CCCC1 (configuration not stated)	6%	-72*	-22%	-27
COc1ccc(CC2=CC(=O)c3ccccc3C2=O)cc1	u	-56*	u	-18
COc1cc2c(-c3ccccc3O)nc3c(c(C)nn3-c3ccccc3)c2cc1OC	-5%	51	-2%	8
O=C(O)c1cccc(NC2=C(Cl)C(=O)c3ccccc3C2=O)c1	u	-90*	-44%	-29
O=C1C=CC(=O)c2c(O)c(N3CCN(CCO)CC3)c(Cl)c(O)c21	-11%	-121*	u	-25
Cc1onc(-c2c(F)cccc2Cl)c1C(=O)N[C@@H]1C(=O)N2[C@@H]1SC(C)(C)[C@@H]2C(=O)O	x	x	x	-9
CCOc1ccc(N(CC(=O)Nc2ccccc2Cl)S(C)(=O)=O)cc1	10µM*	24	-20%	-4
COc1ccc(C(=O)NC(=S)Nc2cccnc2)cc1[N+](=O)[O-]	7%	0	-42%	-16
COc1ccc(/C=N/NC(=O)c2cccc(OC(F)(F)C(F)F)c2)cc1O	-6%	-76*	-16%	-15
CCC(CC)=NNc1ccc(S(N)(=O)=O)cc1[N+](=O)[O-]	-3%	-13	-8%[56.9 µM]	0
COc1cc(Br)c(/C=C/c2ccc3cccc(O)c3n2)cc1OC	1%	-8	-3%	-5
Cn1c(=O)c2c(nc(N/N=C/c3ccncc3)n2Cc2ccccc2)n(C)c1=O	-6%	-5	-5%	-8
S=C(Nc1ccccc1)NC1CCN(Cc2ccccc2)CC1	-3%	-77*	-12%	-19
O=C(Nc1ccccc1C(=O)OCc1cc(=O)n2c3c(sc2n1)CCCC3)c1cccc(Cl)c1	x	x	6%	-5
Cc1cccc(Cn2cnc3c(nnn3Cc3ccc(F)cc3)c2=O)c1	x	22	-3%	1
COc1cc(/C=C\c2ccc(OC)cc2OC)cc(OC)c1	x	x	-151%[56.9 µM]	x
Cc1noc(C)c1C(=O)OCC(=O)Nc1cccc(F)c1	x	-62*	x	-7
